Calls of active or inactive are those of the source.
Key:
[1] = binders of probe aFSTL3 on microarray, primary screen, stem cell growth factor project, biochemical, small-molecule microarray, fluorescence 635/667 (AID 1064); conditions: higher = more signal;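 note: measures binding of the biotinylated anti-FSTL3 antibody to printed compounds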
[2] = binders from COS7 lysate, DM2A8 probe, primary screen, torsin A project, cell lysate, small-molecule microarray, fluorescence 635/667 (AID 1065); conditions: higher = more signal, COS7 lysate expressing mutant human TOR1A
[3] = binders of probe aFGF2 on microarray, primary screen, stem cell growth factor project, biochemical, small-molecule microarray, fluorescence 635/667 (AID 1067); conditions: higher = more signal;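 note: measures binding of biotinylated aFGF2 protein to printed compounds on slides; z-score merges feature fluorescence and signal-to-noise across triplicate slides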
[4] = binders of probe aFGF10 on microarray, primary screen, stem cell growth factor project, biochemical, small-molecule microarray, fluorescence 635/667 (AID 1071); conditions: higher = more signal;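 note: score merges 667 nm spot intensity and signal to noise from triplicate slides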
[5] = molecular target: Neurogenic locus notch homolog protein 2 (Homo sapiens) (UniProt Q04721); test: Notch2 binders on small-molecule microarrays, primary screen, biochemical, small-molecule microarray, 635 nm fluorescence, stem cell growth factors (AID 1073); conditions: Notch2 binding, higher = more signal
[6] = molecular target: Pro-neuregulin-1, membrane-bound isoform (Homo sapiens) (UniProt Q02297); test: NRG1 binders on small-molecule microarrays, primary screen, psychiatric disease protein project, biochemical, small-molecule microarray, fluorescence 635/667 (AID 1075); conditions: NRG1 binding, 635 nm fluorescence, higher = more signal;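 note: score combines 667 nm spot fluorescence with signal to noise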
[7] = system: Neuregulin-1 EGF-like domain; test: binders of neuregulin-1 EGF-like domain, primary screen, biochemical, small-molecule microarray, 635 nm fluorescence (AID 1081); conditions: small-molecule microarray binding, higher = more signal;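 note: binding of the protein to compounds printed on small-molecule microarray slides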
[8] = FRG1 promoter luciferase signal modulators, primary screen, FRG1 inhibition for FSHD, cell-based, C2C12 myotubes, firefly/Renilla luciferase, luminescence (AID 1084); conditions: higher = more signal, called active from +8 up or from −8 down
[9] = binders of probe aFST on microarray, primary screen, stem cell growth factor project, biochemical, small-molecule microarray, fluorescence 635/667 (AID 1086); conditions: higher = more signal;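 note: score merges 667 nm fluorescence with signal-to-noise of each printed compound spot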
[10] = binders of probe aHhip on microarray, primary screen, stem cell growth factor project, biochemical, small-molecule microarray, fluorescence 635/667 (AID 1087); conditions: higher = more signal;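 note: score merges spot fluorescence at 667nm with spot signal to noise ratio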
[11] = system: PRMT1 (protein arginine N-methyltransferase 1); test: PRMT1 binders on small-molecule microarrays, primary screen, biochemical, small-molecule microarray, 635 nm fluorescence (AID 1088); conditions: small-molecule microarray binding, higher = more signal;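 note: binding of Prmt1 protein to compounds spotted on small-molecule microarray slides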
[12] = yeast growth modulation, basal conditions, primary screen, YJM789 clinical isolate, OD600, 24 h (AID 1089);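 note: growth of clinical yeast isolate S. cerevisiae YJM 789 seeded 1000 cells per well; test concentration not given here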; conditions: S. cerevisiae YJM789 growth, higher = more signal, called active from +8 up or from −8 down
[13] = fission yeast growth modulation, primary screen, strain 972, OD600, 24 h, no modulator (AID 1090);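 note: basal condition with compound alone and no growth modifier present; test concentration not given here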; conditions: S. pombe 972 growth, higher = more signal, called active from +8 up or from −8 down
[14] = S. cerevisiae growth modulation with rapamycin, primary screen, strain BY4716, OD600, 96 h (AID 1091); conditions: higher = more signal, called active from +8 up or from −8 down; note: test concentration not given here
[15] = molecular target: Torsin-1A-interacting protein 2 (Homo sapiens) (UniProt Q8NFQ8); test: LULL1 binders on small-molecule microarray, primary screen, cell lysate, human LULL1 lysate, 635/667 nm fluorescence (AID 1092); conditions: hLULL1 lysate binding, 635 nm fluorescence, higher = more signal;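 note: probe is lysate of COS7 cells overexpressing human LULL1; score merges per-feature 667 nm fluorescence with signal-to-noise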
[16] = E. coli growth modulation, two-sided OD650, primary screen, E. coli filamentation project, strain DRC41, 24 h (AID 1093); conditions: OD650, 24 h, higher = more signal, called active from +8 up or from −8 down;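 note: MC1000 strain lacking acrAB efflux and sulA so SOS filamentation is blocked; test concentration not given here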
[17] = small-molecule microarray binders of probe aLefty2, primary screen, biochemical, biotinylated probe, 635/667 nm fluorescence (AID 1094); conditions: higher = more signal;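 note: score merges spot fluorescence near 667 nm with spot signal-to-noise ratio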
[18] = system: Noggin (protein binding on small-molecule microarray); test: Noggin binders on small-molecule microarray, primary screen, biochemical, 635/667 nm fluorescence (AID 1095); conditions: 635 nm fluorescence, higher = more signal;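 note: score merges 667 nm feature fluorescence with signal to noise over triplicate slides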
[19] = molecular target: Neurogenic locus notch homolog protein 3 (Homo sapiens) (UniProt Q9UM47); test: NOTCH3 binders on small-molecule microarray, primary screen, biochemical, 635/667 nm fluorescence (AID 1096); conditions: NOTCH3 binding, 635 nm fluorescence, higher = more signal
[20] = small-molecule microarray binders of probe aEGFR, primary screen, biochemical, biotinylated probe, 635/667 nm fluorescence (AID 1097); conditions: higher = more signal;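 note: probe is a biotinylated anti-EGFR antibody binding compounds printed on slides; score combines fluorescence near 667 nm and signal to noise of each spot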

Pro-neuregulin-1, membrane-bound isoform (Homo sapiens), sequence (Q02297 whole entry, looked up, the tested form may be a part, canonical isoform): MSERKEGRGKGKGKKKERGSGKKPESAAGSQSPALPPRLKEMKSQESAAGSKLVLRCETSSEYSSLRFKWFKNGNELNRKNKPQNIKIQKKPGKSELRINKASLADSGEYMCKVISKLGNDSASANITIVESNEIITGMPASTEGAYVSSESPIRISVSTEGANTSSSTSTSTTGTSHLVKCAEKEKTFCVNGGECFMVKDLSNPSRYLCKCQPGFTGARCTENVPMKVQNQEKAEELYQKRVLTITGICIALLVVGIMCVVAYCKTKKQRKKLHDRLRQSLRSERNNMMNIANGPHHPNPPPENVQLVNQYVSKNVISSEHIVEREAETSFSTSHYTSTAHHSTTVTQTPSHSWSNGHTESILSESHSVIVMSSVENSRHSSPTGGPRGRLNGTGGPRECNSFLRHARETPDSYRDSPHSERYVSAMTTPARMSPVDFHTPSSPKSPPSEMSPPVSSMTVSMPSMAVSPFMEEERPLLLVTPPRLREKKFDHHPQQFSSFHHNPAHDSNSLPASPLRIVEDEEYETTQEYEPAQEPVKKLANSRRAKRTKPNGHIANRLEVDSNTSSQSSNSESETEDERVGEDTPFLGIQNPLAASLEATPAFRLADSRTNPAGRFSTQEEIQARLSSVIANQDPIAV
Torsin-1A-interacting protein 2 (Homo sapiens), sequence (Q8NFQ8 whole entry, looked up): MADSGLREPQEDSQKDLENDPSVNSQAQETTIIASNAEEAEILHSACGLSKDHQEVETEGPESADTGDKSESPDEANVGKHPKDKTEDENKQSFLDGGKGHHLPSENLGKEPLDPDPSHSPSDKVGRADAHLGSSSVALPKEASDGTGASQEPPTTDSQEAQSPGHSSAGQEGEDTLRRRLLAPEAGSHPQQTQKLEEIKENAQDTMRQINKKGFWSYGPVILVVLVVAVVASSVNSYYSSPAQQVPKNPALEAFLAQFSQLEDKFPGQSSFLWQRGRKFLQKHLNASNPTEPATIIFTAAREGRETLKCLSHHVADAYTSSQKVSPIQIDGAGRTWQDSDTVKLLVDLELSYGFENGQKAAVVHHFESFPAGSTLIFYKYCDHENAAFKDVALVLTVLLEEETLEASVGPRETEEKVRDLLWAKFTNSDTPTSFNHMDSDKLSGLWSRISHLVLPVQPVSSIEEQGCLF
Neurogenic locus notch homolog protein 3 (Homo sapiens), sequence (Q9UM47 whole entry, looked up): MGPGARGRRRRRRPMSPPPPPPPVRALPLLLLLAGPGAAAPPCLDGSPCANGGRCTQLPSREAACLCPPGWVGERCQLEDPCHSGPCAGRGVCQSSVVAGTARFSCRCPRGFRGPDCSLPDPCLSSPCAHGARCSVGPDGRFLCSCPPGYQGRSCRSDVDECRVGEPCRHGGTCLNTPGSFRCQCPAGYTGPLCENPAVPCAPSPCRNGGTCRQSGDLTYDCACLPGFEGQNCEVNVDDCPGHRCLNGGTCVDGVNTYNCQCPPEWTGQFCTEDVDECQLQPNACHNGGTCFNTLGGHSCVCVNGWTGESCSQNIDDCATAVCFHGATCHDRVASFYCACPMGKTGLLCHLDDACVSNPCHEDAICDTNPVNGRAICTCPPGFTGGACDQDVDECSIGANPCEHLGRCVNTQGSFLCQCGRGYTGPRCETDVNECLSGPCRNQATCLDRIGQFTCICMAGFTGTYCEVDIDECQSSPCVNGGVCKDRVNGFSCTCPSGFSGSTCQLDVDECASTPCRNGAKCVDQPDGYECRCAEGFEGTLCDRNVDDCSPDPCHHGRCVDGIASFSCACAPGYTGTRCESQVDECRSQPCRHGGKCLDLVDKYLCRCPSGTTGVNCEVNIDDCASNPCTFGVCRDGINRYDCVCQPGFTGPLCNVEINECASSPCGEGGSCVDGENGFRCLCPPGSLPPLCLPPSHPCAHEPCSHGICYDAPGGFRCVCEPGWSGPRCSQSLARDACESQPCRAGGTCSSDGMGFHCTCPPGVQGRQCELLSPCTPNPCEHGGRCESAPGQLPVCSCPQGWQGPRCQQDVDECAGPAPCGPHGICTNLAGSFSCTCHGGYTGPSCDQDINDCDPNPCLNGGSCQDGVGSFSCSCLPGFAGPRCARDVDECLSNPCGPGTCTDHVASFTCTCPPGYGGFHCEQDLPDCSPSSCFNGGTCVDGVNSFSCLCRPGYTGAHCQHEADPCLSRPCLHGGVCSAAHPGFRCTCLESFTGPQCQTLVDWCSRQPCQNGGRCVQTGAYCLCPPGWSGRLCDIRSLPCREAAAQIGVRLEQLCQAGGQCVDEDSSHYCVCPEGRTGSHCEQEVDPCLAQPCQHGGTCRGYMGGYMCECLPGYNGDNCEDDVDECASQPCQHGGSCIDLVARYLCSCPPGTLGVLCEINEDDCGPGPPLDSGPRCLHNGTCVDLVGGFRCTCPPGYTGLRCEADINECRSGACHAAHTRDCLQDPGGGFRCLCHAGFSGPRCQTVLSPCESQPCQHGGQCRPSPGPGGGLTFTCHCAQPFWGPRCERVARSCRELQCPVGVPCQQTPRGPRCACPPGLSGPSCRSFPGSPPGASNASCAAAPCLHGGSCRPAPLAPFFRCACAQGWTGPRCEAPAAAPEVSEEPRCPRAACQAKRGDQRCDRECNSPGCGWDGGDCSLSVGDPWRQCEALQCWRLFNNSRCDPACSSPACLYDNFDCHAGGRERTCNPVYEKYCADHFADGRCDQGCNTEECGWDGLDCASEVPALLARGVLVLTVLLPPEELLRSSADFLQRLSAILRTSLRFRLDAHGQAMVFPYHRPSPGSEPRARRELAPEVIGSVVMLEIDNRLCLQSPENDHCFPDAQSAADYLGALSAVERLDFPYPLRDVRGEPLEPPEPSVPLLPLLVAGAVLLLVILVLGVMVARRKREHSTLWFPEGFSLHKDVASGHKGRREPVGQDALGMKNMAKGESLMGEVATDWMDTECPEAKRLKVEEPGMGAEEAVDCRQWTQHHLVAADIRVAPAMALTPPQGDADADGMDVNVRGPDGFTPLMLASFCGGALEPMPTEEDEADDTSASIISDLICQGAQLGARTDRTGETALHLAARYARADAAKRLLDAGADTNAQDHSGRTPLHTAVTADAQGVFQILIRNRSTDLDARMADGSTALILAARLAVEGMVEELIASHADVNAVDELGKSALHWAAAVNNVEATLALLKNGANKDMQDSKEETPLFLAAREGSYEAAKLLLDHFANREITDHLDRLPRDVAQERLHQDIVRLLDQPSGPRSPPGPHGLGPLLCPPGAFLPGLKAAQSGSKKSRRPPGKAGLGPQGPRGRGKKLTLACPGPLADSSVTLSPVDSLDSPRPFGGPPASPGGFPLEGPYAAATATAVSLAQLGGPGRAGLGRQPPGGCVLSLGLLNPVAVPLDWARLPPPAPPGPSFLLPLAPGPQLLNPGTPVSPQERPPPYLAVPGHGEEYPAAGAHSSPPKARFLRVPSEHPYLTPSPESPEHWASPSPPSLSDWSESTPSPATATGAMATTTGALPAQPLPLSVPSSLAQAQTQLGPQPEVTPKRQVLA

Structure (SMILES)	composite z-score [1]	composite z-score [2]	composite z-score [3]	composite z-score [4]	composite z-score [5]	composite z-score [6]	composite z-score [7]	z-score [8]	composite z-score [9]	composite z-score [10]	composite z-score [11]	z-score [12]	z-score [13]	z-score [14]	composite z-score [15]	z-score [16]	composite z-score [17]	composite z-score [18]	composite z-score [19]	composite z-score [20]
O=C(O)[C@@H]1C[C@@H]2C(=O)N3CCC[C@H]3C(=O)N2[C@@H]1c1cccc(OCCO)c1	3.06	2.45	0.588	0.648	1.7	2.68	1.49	1.39 (inactive)	3.21	1.1	1.53	-0.386 (inactive)	-1.98 (inactive)	-0.533 (inactive)	4.25	1.14 (inactive)	1.49	1.95	1.07	1.27
COCCCNC(=O)[C@@H]1c2ccccc2C(=O)N(C2Cc3ccccc3C2)[C@H]1c1ccc(CO)cc1	-0.0989	0.703	-0.151	0.0338	-0.0746	0.209	1.4	0.0504 (inactive)	0.506	-0.137	1.17	0.0011 (inactive)	-0.471 (inactive)	-0.559 (inactive)	1.74	0.935 (inactive)	-0.0237	0.163	-0.0847	-0.0549
CN(C)C(=O)[C@@]1(CCC(=O)OC(C)(C)C)N=C(c2ccc(OCCCO)cc2)O[C@H]1c1ccccc1CN=[N+]=[N-]	-0.0162	1.01	0.0408	0.39	1.06	1.92	1.28	-0.119 (inactive)	0.717	0.0373	1.51	-0.142 (inactive)	0.245 (inactive)	-1.11 (inactive)	3.83	0.488 (inactive)	0.047	0.968	0.599	-0.0238
O=C(CS)NCCCCCCNC(=O)[C@@H]1C[C@@H]2C(=O)NCC(=O)N2[C@@H]1c1ccc(O)cc1	0.169	-0.0906	-0.157	-0.505	-0.918	-0.75	0.729	-1.15 (inactive)	-0.183	-0.0324	0.801	-2.07 (inactive)	0.172 (inactive)	-0.436 (inactive)	2.92	0.869 (inactive)	-0.0692	-0.728	-0.028	-0.218
C=C(CCCC)/C(=C/C[C@H](OC(C)=O)c1ccc(OCCO)cc1)c1cc(C(=O)OC)ccc1OC	-0.321	-0.137	0.0057	0.674	-0.0254	1.04	1	8.65 (active)	-0.28	-0.179	1.25	0.966 (inactive)	-0.628 (inactive)	-0.59 (inactive)	2.36	0.54 (inactive)	-0.0238	0.917	0.563	-0.115
COc1cccc(/C=C(\C#N)C(=O)Nc2c(C)n(C)n(-c3ccccc3)c2=O)c1	-0.408	0.251	-0.107	0.324	0.694	1.06	1.1	-0.496 (inactive)	0.336	-0.216	0.564	-1.58 (inactive)	-0.958 (inactive)	-0.978 (inactive)	2.66	-0.23 (inactive)	0.0852	0.161	0.539	-0.0828
O=C(NCC(O)CO)[C@@]1(CCS(=O)(=O)c2ccccc2)COC(c2ccc(OCCCO)cc2)=N1 (stereo not given in full)	1.05	1.85	0.0729	0.25	1.45	2.12	1.41	-1.16 (inactive)	1.1	-0.214	0.797	0.257 (inactive)	-0.197 (inactive)	0.648 (inactive)	3.86	0.671 (inactive)	0.362	0.481	0.79	0.473
CO[C@H]1O[C@H](CO)[C@@H](OC(=O)CCc2ccccc2)[C@H](OC(=O)c2cc3ccccc3[nH]2)[C@H]1OC(=O)c1cc2ccccc2[nH]1	-0.262	0.489	-0.0321	0.72	1.15	1.21	1.02	-0.3 (inactive)	0.29	0.0596	1.38	-0.583 (inactive)	-0.0932 (inactive)	20 (active)	2.74	1.5 (inactive)	-0.0468	0.565	1.07	-0.0662
C=CC[C@H](OC(=O)Nc1ccc(SC)cc1)c1ccc(OCCO)cc1	0.339	0.0366	-0.107	-0.85	-1.2	0.958	1.07	8.37 (active)	-0.413	-0.0994	-0.693	-0.739 (inactive)	-2.94 (inactive)	-0.598 (inactive)	0.639	0.951 (inactive)	-0.15	0.732	0.201	-0.19
COc1ccc(NC(=O)O[C@H]2[C@@H]3OC(=O)[C@H](Cc4cccc(Br)c4)C/C=C/C[C@@H](Cc4cccc(Br)c4)C(=O)O[C@H]3[C@@H](OC)O[C@@H]2CO)cc1	0.0355	1.4	0.0929	0.579	0.935	0.558	0.453	3.13 (inactive)	0.421	0.285	1.06	0.337 (inactive)	0.505 (inactive)	-0.127 (inactive)	1.36	0.904 (inactive)	0.123	0.331	0.656	-0.067
[N-]=[N+]=NCc1ccccc1[C@H]1OC(c2ccc(OCCCO)cc2)=N[C@@]1(CCS(=O)(=O)c1ccccc1)C(=O)NCc1ccccc1	0.174	0.447	0.138	0.914	1.53	1.33	1.24	-1.68 (inactive)	0.981	1.05	1.55	1.47 (inactive)	0.431 (inactive)	4.54 (inactive)	3.11	1.28 (inactive)	0.455	0.605	1.13	0.706
COC(=O)[C@@]1(Cc2ccccc2CN=[N+]=[N-])N=C(c2ccc(OCCCO)cc2)O[C@H]1c1ccccc1CN=[N+]=[N-]	0.629	-0.43	-0.0457	0.0746	-0.733	0.846	1.22	-1.23 (inactive)	-0.574	-0.226	0.812	0.84 (inactive)	1.96 (inactive)	35.5 (active)	1.3	0.478 (inactive)	-0.0458	-0.56	-0.498	-0.21
C=C(C)C1CCC(C(O)C2C=CC3C(=O)N(C)C(=O)C3N2Nc2cc(OC)c(OC)c(OC)c2)CC1 (stereo not given)	0.735	0.287	0.115	0.334	1.57	1.97	1.29	1.12 (inactive)	1.07	-0.0296	1.51	0.367 (inactive)	0.458 (inactive)	0.0769 (inactive)	3.28	-1.37 (inactive)	0.0361	0.205	1.02	0.0763
COc1cc(NN2C(C(O)C3CCCCC3)C=CC3C(=O)N(c4ccccc4)C(=O)C32)cc(OC)c1OC (stereo not given)	1.44	-0.28	-0.116	0.56	1.7	1.67	1.18	0.374 (inactive)	0.964	-0.202	0.955	0.93 (inactive)	1.06 (inactive)	0.408 (inactive)	3.25	-1.24 (inactive)	0.167	-0.273	1.07	-0.0068
COc1cc2c(cc1O)C(c1ccc(CN3CCCC3)cc1)N(C)CC2 (stereo not given)	-1.13	-0.77	-0.148	0.0711	-0.101	2.19	1.07	-0.426 (inactive)	-0.382	-0.81	-1.16	0.526 (inactive)	-0.262 (inactive)	0.539 (inactive)	0.54	0.774 (inactive)	-0.316	-0.814	-0.579	-0.191
C=CCC(OC(C)=O)[C@@H]1[C@@H](N(Cc2ccc(-c3ccccc3)cc2)C(=O)c2ccc(C)cc2)c2cc(OCCCO)ccc2N1C(=O)Cc1ccc2ccccc2c1 (stereo not given in full)	-0.377	-0.221	-0.107	0.0733	0.0573	-0.283	-0.422	-2.08 (inactive)	0.203	-0.134	0.543	-2.04 (inactive)	-0.71 (inactive)	-0.633 (inactive)	0.51	1.64 (inactive)	-0.0042	-0.0965	0.187	-0.126
CC(C)[Si]1(C(C)C)OCc2cc(-c3ccc(-c4ccc(Cl)c(Cl)c4)o3)nc(CCc3ccccc3)c21	0.0051	-0.217	-0.0332	-0.175	-0.412	0.572	0.261	0.999 (inactive)	-0.0731	-0.201	-0.45	-0.773 (inactive)	-3.07 (inactive)	0.952 (inactive)	0.797	1.15 (inactive)	-0.19	0.0365	-0.428	-0.218
CCOC(=O)C=Cc1cc(F)ccc1O	0.0251	0.17	0.0087	0.207	-0.0641	-0.0469	0.398	0.808 (inactive)	-0.0919	0.0524	0.311	-26.6 (active)	-15.2 (active)	-1.06 (inactive)	0.905	-0.624 (inactive)	-0.0446	-0.173	-0.18	-0.233
COC(=O)[C@@]1(Cc2ccccc2)[C@H]2c3cc(C(=O)N4CCCC4)n(CCSCCO)c3C[C@H]2CN1C(=O)c1ccccc1	0.729	0.773	0.457	0.525	1.83	1.66	1.37	-0.906 (inactive)	0.894	0.189	0.465	0.118 (inactive)	0.307 (inactive)	-0.0727 (inactive)	3.67	-1 (inactive)	0.788	0.511	0.899	0.0971
COC(=O)C(CC#Cc1ccc2c(c1)[C@]1(C(=O)N2)[C@H](c2ccc(O)cc2)N2[C@H](c3ccccc3)[C@H](c3ccccc3)OC(=O)[C@H]2[C@@H]1C(=O)N1CCCCCCC1)C(=O)OC	3.08	0.716	0.61	0.156	1.08	1.19	1.19	-0.546 (inactive)	2.44	0.17	1.53	-1.87 (inactive)	-1.29 (inactive)	-0.939 (inactive)	4.02	0.88 (inactive)	1.5	1.91	1.14	0.804

Reference: PubChem BioAssay
